This is an account of results in PubChem BioAssay (NCI).

Among the test systems are HCT-15 colon; HT29 colon; SNB-75 CNS; SNB-19 CNS; U251 CNS; PC-3 prostate; SK-MEL-5 melanoma; LOX IMVI melanoma; SK-MEL-28 melanoma; SK-MEL-2 melanoma; EKVX NSCLC; SN12C renal; UO-31 renal; TK-10 renal; CAKI-1 renal; A498 renal; ACHN renal; MOLT-4 leukemia; CCRF-CEM leukemia.
Holding throughout (experiment): NCI-60 one-dose screen, 48 h (100 = growth as untreated, 0 = no growth, -100 = all killed)
What all share (conditions): 10 µM unless noted

Values joined by “and” are separate entries in the source; they are usually repeats but may differ in a detail not shown here. Identical values can stand only once. Compounds without any hit were thinned out: in the full panel of roughly 83,000, 20% have a hit.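 Testing used 96-well plates and a 48-hour single-concentration exposure. Example: -40 means 40% of the starting cells died.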 Active and inactive are the calls of the source. How the source made its calls: active means growth percent below 10; inactive means the rest.

Consider `Nc1nc2ccccc2c2c(=O)c3ccc(Cl)cc3sc12`, for which the growth was 101% (inactive) in the experiment with HCT-15 colon; 98% (inactive) in the experiment with HT29 colon; 96.3% (inactive) in the experiment with SNB-75 CNS; 102% (inactive) in the experiment with SNB-19 CNS; 84.8% (inactive) in the experiment with U251 CNS; 89.9% (inactive) in the experiment on PC-3 prostate. Besides, the growth in the experiment with SK-MEL-5 melanoma is 104% (inactive); with LOX IMVI melanoma, 98% (inactive); in the experiment on SK-MEL-28 melanoma it was 110% (inactive); in the experiment on SK-MEL-2 melanoma, 106% (inactive); with EKVX NSCLC, 89.2% (inactive); in the experiment on SN12C renal, 91.3% (inactive). Besides, the growth in the experiment on UO-31 renal was 96.1% (inactive); with TK-10 renal, 130% (inactive); in the experiment with CAKI-1 renal, 89% (inactive); with A498 renal, 99.7% (inactive).

Consider `Cc1cc2nc(C(Cl)Cl)nc(-c3ccc(Cl)cc3)n2n1`, for which the growth in the experiment on HCT-15 colon was -20.4% (active); in the experiment on HT29 colon it was 2.12% (active); with SNB-75 CNS it was -22.7% (active); with SNB-19 CNS it was 12.6% (inactive); in the experiment with U251 CNS, 4.15% (active); with PC-3 prostate, 16.1% (inactive). Besides, the growth in the experiment on SK-MEL-5 melanoma was 41.2% (inactive); in the experiment with LOX IMVI melanoma, 48.4% (inactive); in the experiment on SK-MEL-28 melanoma it was 18.5% (inactive); in the experiment with SK-MEL-2 melanoma it was 49.2% (inactive); with EKVX NSCLC, -14% (active); in the experiment with SN12C renal, 36.5% (inactive). Also, the growth with UO-31 renal is -8.79% (active); in the experiment with TK-10 renal it was 4.92% (active); in the experiment with ACHN renal it was -41.7% (active); in the experiment with CAKI-1 renal, -38% (active); in the experiment with A498 renal, -16.9% (active); in the experiment on MOLT-4 leukemia, 21.6% (inactive).

Consider `O=C1C(c2c[nH]c3ccccc23)=C(c2coc3cc(Br)ccc23)C(=O)N1O`, for which the growth was 97.2% (inactive) with HCT-15 colon; 103% (inactive) with HT29 colon; 65.4% (inactive) with SNB-75 CNS; 103% (inactive) in the experiment on SNB-19 CNS; 101% (inactive) with U251 CNS; 89.6% (inactive) with PC-3 prostate. Moreover, the growth in the experiment with SK-MEL-5 melanoma is 97.2% (inactive); with LOX IMVI melanoma, 62.2% (inactive); in the experiment with SK-MEL-28 melanoma, 111% (inactive); in the experiment on SK-MEL-2 melanoma, 97.4% (inactive); in the experiment on EKVX NSCLC, 84.3% (inactive); in the experiment with SN12C renal it was 97.9% (inactive). Further, the growth with TK-10 renal was 137% (inactive); with ACHN renal, 110% (inactive); in the experiment with CAKI-1 renal, 100% (inactive); with A498 renal, 54.4% (inactive); in the experiment with CCRF-CEM leukemia, 89.4% (inactive); in the experiment with MOLT-4 leukemia it was 98.9% (inactive).

As to `C=C1CC[C@@H]2[C@](C)(COC(C)=O)[C@H](OC(C)=O)CC[C@@]2(C)[C@@H]1CC(Nc1ccc(S(=O)(=O)Nc2nccs2)cc1)C1=CCOC1=O` (stereo partly specified), the growth in the experiment on HCT-15 colon is -39.2% (active); with HT29 colon, -42.7% (active); in the experiment on SNB-75 CNS, 28.3% (inactive); in the experiment on SNB-19 CNS, 49.1% (inactive); in the experiment on U251 CNS, 4.21% (active); with PC-3 prostate, 21.8% (inactive). Moreover, the growth is 31.4% (inactive) in the experiment with SK-MEL-5 melanoma; -88.3% (active) with LOX IMVI melanoma; -16.3% (active) in the experiment on SK-MEL-28 melanoma; 28.4% (inactive) in the experiment on SK-MEL-2 melanoma; 73.4% (inactive) in the experiment with EKVX NSCLC; 15.6% (inactive) with SN12C renal. The growth in the experiment with UO-31 renal is 13.5% (inactive); with TK-10 renal, 55% (inactive); with ACHN renal it was -46.6% (active); with CAKI-1 renal it was 55.9% (inactive); with A498 renal it was 85% (inactive); with CCRF-CEM leukemia, -27.7% (active). The growth in the experiment with MOLT-4 leukemia is -4.45% (active).

For the compound `CSc1nnc(-c2cc3c([nH]c4ccccc43)c(-c3cccc(O)c3)n2)n1-c1ccc(C)cc1`, the growth in the experiment with HCT-15 colon is 23.2% (inactive); with HT29 colon it was 8.92% (active); in the experiment on SNB-75 CNS, 30.1% (inactive); in the experiment with SNB-19 CNS, 54.3% (inactive); with U251 CNS, 29.4% (inactive); with PC-3 prostate, 25.8% (inactive). The growth in the experiment with SK-MEL-5 melanoma was 13.5% (inactive); in the experiment on LOX IMVI melanoma, 29.3% (inactive); with SK-MEL-28 melanoma, 9.42% (active); in the experiment with SK-MEL-2 melanoma, -13.6% (active); in the experiment on EKVX NSCLC, 70.4% (inactive); in the experiment with SN12C renal, 62.7% (inactive). For the same compound, the growth was 41.5% (inactive) with UO-31 renal; 35.5% (inactive) in the experiment with TK-10 renal; 48.3% (inactive) in the experiment on CAKI-1 renal; 30.6% (inactive) in the experiment with A498 renal; 12.2% (inactive) with CCRF-CEM leukemia; 17.4% (inactive) in the experiment with MOLT-4 leukemia.

For the compound `O=S(=O)(Nc1cc(Sc2cccc3cccnc23)c(O)c2ccccc12)c1ccc(F)cc1`, the growth is -42.9% (active) in the experiment on HCT-15 colon; -40.9% (active) in the experiment on HT29 colon; 63.8% (inactive) in the experiment with SNB-75 CNS; 42.1% (inactive) in the experiment on SNB-19 CNS; 5.35% (active) with U251 CNS; 17% (inactive) in the experiment on PC-3 prostate. Also, the growth in the experiment on SK-MEL-5 melanoma was -40.2% (active); with LOX IMVI melanoma, -60.7% (active); with SK-MEL-28 melanoma, -16.2% (active); in the experiment with SK-MEL-2 melanoma, 1.64% (active); in the experiment with EKVX NSCLC, 37.1% (inactive); in the experiment with SN12C renal it was -15% (active). Further, the growth in the experiment with UO-31 renal is -11.2% (active); in the experiment on TK-10 renal, 17.1% (inactive); in the experiment on ACHN renal it was 0.351% (active); in the experiment on CAKI-1 renal, 11.9% (inactive); in the experiment with A498 renal it was 70.4% (inactive); in the experiment with CCRF-CEM leukemia, 5.42% (active). In addition, in the experiment on MOLT-4 leukemia, the growth was -18.4% (active).

Consider `CCCCCCCCCCCCCCCC[N+](C)(C)CCN(Cc1ccc(OC)cc1)c1ncccn1`, for which the growth is 74.4% (inactive) and 94.5% (inactive) in the experiment with HCT-15 colon; -100% (active) and 18.2% (inactive) in the experiment with HT29 colon; 51.9% (inactive) and 13% (inactive) with SNB-75 CNS; -48.7% (active) and 41.9% (inactive) with SNB-19 CNS; -82.5% (active) and 29.2% (inactive) with U251 CNS; -78% (active) and 15.4% (inactive) with PC-3 prostate. In addition, the growth in the experiment on SK-MEL-5 melanoma is 8.82% (active) and 39.8% (inactive); with LOX IMVI melanoma it was -76.8% (active) and 23.8% (inactive); with SK-MEL-28 melanoma, 33.3% (inactive) and 52.9% (inactive); in the experiment on SK-MEL-2 melanoma, 59.8% (inactive); with EKVX NSCLC, -84.6% (active); with SN12C renal, -57.9% (active) and 34% (inactive). For the same compound, the growth in the experiment on UO-31 renal is 9.57% (active) and 80.3% (inactive); in the experiment with TK-10 renal, -90.3% (active) and 71.7% (inactive); in the experiment on CAKI-1 renal it was 44.1% (inactive); with A498 renal it was -70.4% (active); in the experiment on CCRF-CEM leukemia it was -53.1% (active) and 23.7% (inactive); in the experiment on MOLT-4 leukemia, -52% (active) and 23.9% (inactive).
